Source: PubChem BioAssay (National Center for Advancing Translational Sciences (NCATS))
Pf Dd2 growth – Plasmodium falciparum Dd2 growth inhibition. P. falciparum Dd2 growth, SYBR Green, 72 h. Potency, µM (series often up to 28.9 µM), without a hit: at the highest dose activity, negative = inhibition, actives largely listed as inhibitors. 120,000 tested, 4.3% active; active = well fitted inhibition curve with a large enough effect;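 note: plate controls were DMSO vehicle for no effect and reference drug for full effect; nearly all actives have a fitted effect of over 65% in size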
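Infected erythrocytes (Dd2, 0.3% parasitemia, 2.5% hematocrit final) are added to compound in RPMI-1640/Albumax II medium, grown 72 h at 37C in low oxygen, then lysed with saponin/Triton-X containing SYBR Green and read by fluorescence.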
The depositor's hits bear a star; [ ] = remark or other dose. Shown is part of a subset that was picked to be rich in hits. Potency is the fitted concentration of half-maximal effect.

Results for Fc1ccccc1-c1noc(NCc2ccccc2)n1 ?
Pf Dd2 growth: -4.0%

Results for COc1cc2c(C(=O)N(C)c3cccc(C(F)(F)F)c3)cn(CC(C)C)c(=O)c2cc1OC ?
Pf Dd2 growth: -16.7%

What do the screens show for `N#Cc1cccc(-c2ccnc(N[C@H]3CO[C@H]4[C@@H]3OC[C@@H]4NC(=O)N3CCOCC3)n2)c1`?
Pf Dd2 growth: inactive

Results for CN(CCCc1nccn1C)C(=O)[C@H]1CCC[C@H](O)C1 ?
Pf Dd2 growth: 0.3%

Results for Cn1nc2n(c1=O)CCC(NC(=O)c1n[nH]c3c1CC(C(C)(C)C)CC3)CC2 (stereo unspecified) ?
Pf Dd2 growth: 1.3%

Results for CC(C)CCNC(=O)c1ccc(-c2nnc3ccc(NC(=O)C4CCC4)cn23)cc1 ?
Pf Dd2 growth: 2.82µM*

How did O=C(Cc1ccccc1)N1CCNc2cnc(Nc3ccccc3)nc2C1 do in these assays?
Pf Dd2 growth: -20.4%[44.1 µM]

How did Cc1cccc(-n2nc(CC(N)=O)nc2-c2ccc(Cn3cccn3)o2)c1C do in these assays?
Pf Dd2 growth: -9.7%

What do the screens show for `O=C1Nc2ccccc2OCC12CCN(Cc1cccnc1)CC2`?
Pf Dd2 growth: inactive

What do the screens show for `CCCCC1CCC(C(=O)N2CC(=O)Nc3ccc(Br)cc3C2c2ccc(F)cc2)CC1` (stereo unspecified)?
Pf Dd2 growth: 10µM*

How did Cc1cccc(Nc2c3c(nc4nncn24)CCC3)c1 do in these assays?
Pf Dd2 growth: 43.7%

How did COCCCNC(=O)Cn1cnc2sc(C)c(S(=O)(=O)N3CCC(C)CC3)c2c1=O do in these assays?
Pf Dd2 growth: 35.5%

Results for COc1ccccc1CN1Cc2[nH]cnc2C[C@H]1c1nc(-c2cccc(C)c2)no1 ?
Pf Dd2 growth: 12.6µM*

Results for O=C(CCn1c2c(c3ccccc31)CCCC2)N1CCc2nc3cc[nH]n3c(=O)c2C1 ?
Pf Dd2 growth: -18.1%[5.79 µM]

Results for OC1(CN2CCN(Cc3cccc(Cl)c3)CC2)CCCNC1 (stereo unspecified) ?
Pf Dd2 growth: -24.7%

How did CCC(=O)N1CCc2cc(S(=O)(=O)NC(CC(C)C)C(=O)Nc3ccc(CC)cc3)ccc21 (stereo unspecified) do in these assays?
Pf Dd2 growth: inactive

How did COc1cccc(-c2ccc(CN3C4CCC3CN(C(C)C)C4)cc2)c1 do in these assays?
Pf Dd2 growth: 18.2%

How did Cc1ccc(CN2CCC(C3CCNC3)CC2)nc1 (stereo unspecified) do in these assays?
Pf Dd2 growth: 12.5%

Results for CCc1cccc(NC(=O)c2ccc3c(c2)N(CC)C2CCCCCN2C3=O)c1 (stereo unspecified) ?
Pf Dd2 growth: 5.62µM*

What do the screens show for `CCOC(=O)c1[nH]c(C)c(CCC(=O)NCc2ccc(OC)cc2)c1C`?
Pf Dd2 growth: -6.4%

How did O=C1CCCCCN1C1CCN(Cc2cccnc2)CC1 do in these assays?
Pf Dd2 growth: 4.7%[44.1 µM]

How did N#Cc1ccc(CN2CCC3(COC(=O)N3Cc3ccccc3)C2)cc1 (stereo unspecified) do in these assays?
Pf Dd2 growth: -5.1%[44.1 µM]

How did CC(Cc1ccncc1)Nc1nccc(-c2cnn(-c3ccccc3)c2)n1 (stereo unspecified) do in these assays?
Pf Dd2 growth: 8.91µM*

How did Cc1cc2nc(CO[C@H]3CN(C)C[C@H]3F)[nH]c2cc1C do in these assays?
Pf Dd2 growth: inactive

How did O=C1COc2ccc(-c3cccnc3)nc2CN1Cc1ccc(C(F)(F)F)cc1 do in these assays?
Pf Dd2 growth: -25.0%[44.1 µM]

Results for CCc1nc2c(c(-c3ccc(Cl)cc3)n1)CN(Cc1ccc(OC(F)(F)F)cc1)CC2 ?
Pf Dd2 growth: 8.91µM*

How did Cc1cn2nc(C(=O)NCc3ccc(F)cc3)cc2c(N2CCSCC2)n1 do in these assays?
Pf Dd2 growth: inactive

Results for Cc1cc(Cn2cc3c4c(cccc42)[C@H](CC(C)C)N[C@H](C(=O)NC2CCC2)C3)no1 ?
Pf Dd2 growth: -24.2%[44.1 µM]

How did O=C(NCC1CC1)c1cccc(OC2CN(Cc3ccc(OC(F)(F)F)cc3)C2)c1 do in these assays?
Pf Dd2 growth: 8.91µM*

How did COCc1nc(C2CCN(C(=O)COc3ccc(F)cc3)C2)no1 (stereo unspecified) do in these assays?
Pf Dd2 growth: -14.8%

What do the screens show for `Cc1ccc(NC(=O)c2sc3nc(-c4cc5ccccc5oc4=O)[nH]c(=O)c3c2C)c(C)c1`?
Pf Dd2 growth: 25.1%

How did CC(C)CN1CCN(C(=O)c2ccc3c(c2)C(O)CCCCCN3C)CC1 (stereo unspecified) do in these assays?
Pf Dd2 growth: inactive

How did COC(=O)COc1ccc(-c2nnc(Nc3ccc(O)cc3)c3ccccc23)cc1 do in these assays?
Pf Dd2 growth: inactive

What do the screens show for `Cc1ccc(C(=O)N2CC[C@H](CO)[C@H](N(C)C)C2)s1`?
Pf Dd2 growth: -22.6%

Results for CCOC(=O)C1(Cc2cccc(Cl)c2)CCCN(C(=O)c2csc(C(C)=O)c2)C1 (stereo unspecified) ?
Pf Dd2 growth: inactive

Results for CC(C)(C)NC(=O)N1CCC(C2CCNC2)CC1 (stereo unspecified) ?
Pf Dd2 growth: 21.5%

What do the screens show for `O=C(CCCCCn1c(=O)[nH]c2ccccc2c1=O)NCc1ccc(Cl)cc1`?
Pf Dd2 growth: inactive

Results for CCNC(=O)c1ccc(-c2cc(NC3CCCC3)nc3[nH]ccc23)nc1 ?
Pf Dd2 growth: 10µM*

Results for COc1cccc(CC(=O)N2CCCCCCNC(=O)CC2)c1 ?
Pf Dd2 growth: -14.6%

Results for CC(=O)N1CCC(C(=O)N2CCN(Cc3ccccc3)CC(O)C2)CC1 (stereo unspecified) ?
Pf Dd2 growth: 6.2%

What do the screens show for `COC(=O)c1ccc(Cn2c(SCc3ccccc3F)nc3ccncc32)cc1`?
Pf Dd2 growth: -16.8%

How did Cc1cccc(S(=O)(=O)c2cn(Cc3ccccc3)c3cc(N4CCC(C)CC4)c(F)cc3c2=O)c1 do in these assays?
Pf Dd2 growth: 10µM*

How did Cc1ccc(-c2noc([C@@H]3C[C@H](NC(=O)Nc4ccc(Cl)cc4)CN3C)n2)cc1 do in these assays?
Pf Dd2 growth: -8.1%[44.1 µM]

What do the screens show for `O=C(NCCc1ccccn1)C1CC(=O)N(c2n[nH]c3cccc(F)c23)C1` (stereo unspecified)?
Pf Dd2 growth: -18.1%

Results for O=C1CO[C@H]2CCN(Cc3ccc4c(c3)CCO4)CC[C@@H]2N1c1ccccc1 ?
Pf Dd2 growth: -4.9%[44.1 µM]

Results for CC(=O)N1CCc2cc(S(=O)(=O)N3CCN(c4ccc(C)cc4)C(C)C3)ccc21 (stereo unspecified) ?
Pf Dd2 growth: -13.7%

How did O=S(=O)(c1ccc2c(c1)OCCCO2)N1CC[C@H](CO)[C@@H](O)C1 do in these assays?
Pf Dd2 growth: -8.0%

What do the screens show for `Cc1noc2c(NC3CCOCC3)cc(-c3ccccn3)nc12`?
Pf Dd2 growth: inactive

How did O=C(NCCc1nc2ccccc2n1Cc1ccc(Cl)cc1Cl)c1ccco1 do in these assays?
Pf Dd2 growth: 11.2µM*

How did COc1cc(C(=O)NCc2nnnn2-c2ccc(C)c(C)c2)cc(OC)c1OC do in these assays?
Pf Dd2 growth: inactive

Results for C[C@@H]1CN(Cc2nc(C(N)=O)no2)CC[C@@]1(O)C1CCOCC1 ?
Pf Dd2 growth: -4.9%

Results for COc1ccccc1NC(=O)N1C[C@@H](F)C[C@H]1C(=O)N1CCc2ccccc2C1 ?
Pf Dd2 growth: 8.91µM*

How did Cc1cc(C)cc(C(=O)N(Cc2nc(-c3ccc(Cl)cc3)no2)C(C)C)c1 do in these assays?
Pf Dd2 growth: 20.2%
